Source: PubChem
A selection: hits, their analogues and other compounds. The true share with any hit is near 22%.
Cycloheximide cs = counter-screen for Shiga toxin inhibitors: cycloheximide protein synthesis inhibition; cell reporter, cycloheximide protein synthesis inhibition counterscreen; max response, %; 300,000 tested, 12% active; AID 2314; in the data active = max response mostly above about 13%, no sharp cut-off; inactive = mostly below about 14%; also: read at 38.3 µM for the half of the compounds with a filed dose; 0% is about no effect
Shiga inhibitor = blocks Shiga toxin action in Vero cells; Vero cells, Shiga toxin protein synthesis inhibition reporter; inhibition, % at 38.7 µM; 290,000 tested, 9.2% active; AID 2315; in the data active = inhibition mostly above about 28%, no sharp cut-off; inactive = mostly below about 43%; also: 0% is about no effect
Pf growth 48h = inhibits P. falciparum growth in the first generation, 48 h. 310,000 tested, 5.9% active. Potency, µM (series often up to 28.7 µM), without a hit: at the top dose activity change, negative = inhibition, actives largely listed as inhibitors. AID 504832. P. falciparum luciferase growth in erythrocytes, 48 h; also: potency is read from the fitted curve at half-maximal effect; % is scaled to controls: 0 for no effect and ±100 for the full control effect
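First compound was added to culture medium, then infected red cells at 0.1% parasitemia and 2% hematocrit (final). After incubation at 37 C under 5% CO2, luciferase detection reagent was dispensed and light output recorded.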
Pf growth 96h = inhibits malaria parasite growth, 96 h. P. falciparum luciferase reporter growth, 96 h. Potency, µM (top dose mostly 28.7 µM), for inactives: top-dose activity change, negative = inhibition, usual class: inhibitors. 320,000 tested, 6.9% active. AID 504834; also: potency is read from the fitted curve at half-maximal effect; % is scaled to controls: 0 for no effect and ±100 for the full control effect
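Compounds incubated with erythrocytes infected by luciferase-expressing P. falciparum (2% hematocrit, 0.05% parasitemia final) for 96 hours, 37 C in 5% CO2. Growth inhibition scored as decreased luciferase luminescence.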
LmPK inhibitor = LmPK (Leishmania mexicana) enzyme inhibition | purified LmPK, Kinase-Glo ATP luminescence, 1 h | Potency, µM (doses to about 57.5 µM), for the others: top-dose activity change, negative = inhibition, usual class: inhibitors | 290,000 tested, 0.37% active; also: potency is read from the fitted curve at half-maximal effect; % is scaled to controls: 0 for no effect and ±100 for the full control effect
Target sequence (Q27686 whole entry, looked up): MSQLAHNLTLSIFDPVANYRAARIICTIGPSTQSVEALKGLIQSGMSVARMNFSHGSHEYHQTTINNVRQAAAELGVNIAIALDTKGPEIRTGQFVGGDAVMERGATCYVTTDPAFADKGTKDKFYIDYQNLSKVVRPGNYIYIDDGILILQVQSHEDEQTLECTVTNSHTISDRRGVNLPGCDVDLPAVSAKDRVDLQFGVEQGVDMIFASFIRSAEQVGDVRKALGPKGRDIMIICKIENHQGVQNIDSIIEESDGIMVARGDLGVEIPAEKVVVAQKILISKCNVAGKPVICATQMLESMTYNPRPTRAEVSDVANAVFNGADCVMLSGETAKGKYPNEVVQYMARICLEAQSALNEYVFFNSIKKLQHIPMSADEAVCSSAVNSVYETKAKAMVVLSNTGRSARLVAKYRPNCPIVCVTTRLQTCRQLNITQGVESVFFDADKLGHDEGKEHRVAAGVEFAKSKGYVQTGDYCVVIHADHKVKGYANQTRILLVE
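0.1 nM LmPK, 0.5 mM PEP, 0.1 mM ADP; 50 mM imidazole pH 7.2, 7 mM MgCl2, 50 mM KCl; 1 h RT. Kinase-Glo luminescence readout, normalized to no-enzyme (full inhibition) and uninhibited wells.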
* = called active by the depositor. Unless noted, calls follow the shape of the dose curve; as a rule, active = well fitted inhibition curve with a large enough effect; inconclusive = small, poorly fitted or top-dose-only effect, or another doubt; inactive = no such curve, though single readings can be large or run the other way.

O=c1cc(-c2ccc(O)cc2)oc2ccc3ccccc3c12 was read as Pf growth 48h -33% and Pf growth 96h -4%.
For O=C(/C=C/c1c[nH]c2ccccc12)c1cccc2ccccc12 the results were Cycloheximide cs 28*, Shiga inhibitor 37*, Pf growth 48h 4%, Pf growth 96h 9.3µM* and LmPK inhibitor 3%.
`CCCc1cc(=O)[nH]c2nnc(SCC(=O)Nc3ccc4c(c3)OCCO4)n12` gave Pf growth 48h 21% and Pf growth 96h 41%.
For S=c1[nH]nc(-c2cccnc2)n1/N=C/C=C/c1ccccc1 the results were Cycloheximide cs 0, Shiga inhibitor 0, Pf growth 48h -4%, Pf growth 96h 12% and LmPK inhibitor 9%.
Screening COC(=O)c1ccc(C(=O)NC(=S)Nc2nc3c(s2)CCCC3)cc1 returned Cycloheximide cs 20*, Shiga inhibitor 63, Pf growth 48h 88%, Pf growth 96h inactive and LmPK inhibitor -1%.
Cc1ccc2c(c1)NC(=O)CC(c1ccccc1)=N2 was read as Cycloheximide cs 40*, Shiga inhibitor 63*, Pf growth 48h 116%, Pf growth 96h -16% and LmPK inhibitor 3%.
CCOC(=O)C1CCN(c2nc(-c3ccc(C)cc3)nc3ccccc23)CC1 was read as Cycloheximide cs -1, Shiga inhibitor 37, Pf growth 48h inconclusive, Pf growth 96h inconclusive and LmPK inhibitor 9%.
Screening CCOC(=O)CSc1nc2cc(OC)ccc2cc1C#N returned Cycloheximide cs 22*, Shiga inhibitor 116*, Pf growth 48h 201%, Pf growth 96h 0% and LmPK inhibitor 6%.
CC(=O)Oc1ccc(Cl)cc1/C=C/c1cc(OC(C)=O)c2ccccc2n1 was read as Cycloheximide cs 20*, Shiga inhibitor 34*, Pf growth 48h 1.7µM*, Pf growth 96h inconclusive and LmPK inhibitor -1%.
For CC(=O)c1sc(NC(=O)C(C)Oc2ccc3c(C)cc(=O)oc3c2)nc1C (stereo not given) the results were Cycloheximide cs 2, Shiga inhibitor -4, Pf growth 48h -8%, Pf growth 96h 7% and LmPK inhibitor -4%.
For CCc1sc(C(=O)Nc2nccs2)cc1C the results were Cycloheximide cs 57*, Shiga inhibitor 55*, Pf growth 48h 56%, Pf growth 96h 115% and LmPK inhibitor -2%.
Screening COc1ccc(/C(C)=N/Nc2nc3ccccc3nc2C)cc1 returned Cycloheximide cs 45*, Shiga inhibitor 76*, Pf growth 48h 32%, Pf growth 96h -19% and LmPK inhibitor -10%.
`COc1ccc(C(=O)/C(=C\c2ccco2)N2C=CC=CC2=C(C#N)C#N)cc1` gave Cycloheximide cs -1, Shiga inhibitor -5, Pf growth 48h inconclusive, Pf growth 96h inconclusive and LmPK inhibitor 6%.
`CC(C)CC1NC(=O)N(CC(=O)Nc2cc(F)ccc2F)C1=O` (stereo not given) gave Pf growth 48h 1% and Pf growth 96h 37%.
Cc1nn(CC(=O)NCCc2ccc(Cl)cc2)c(=O)c2cccn12 was read as Cycloheximide cs 11, Shiga inhibitor -2, Pf growth 48h 10%, Pf growth 96h 4% and LmPK inhibitor 2%.
`CCOc1ccc2nc(NC(=O)CSc3nc4c(c(=O)n(C)c(=O)n4C)n3C(C)C)sc2c1` gave Cycloheximide cs -2, Shiga inhibitor -21, Pf growth 48h 0%, Pf growth 96h 12µM* and LmPK inhibitor 0%.
Screening CCOC(=O)c1nn(-c2ccc(Cl)cc2)c2nc(-c3ccc(C)cc3)c(C#N)c(=O)n12 returned Cycloheximide cs 15, Shiga inhibitor 6, Pf growth 48h 9.3µM* and LmPK inhibitor 5%.
Screening COc1cccc(Oc2cc(Cl)nc(N)n2)c1 returned Cycloheximide cs 16*, Shiga inhibitor 21*, Pf growth 48h 1%, Pf growth 96h 10% and LmPK inhibitor -3%.
Cc1cc2cc3c(cc2nc1SCC(=O)N1c2ccccc2CC1C)OCO3 (stereo not given) was read as Cycloheximide cs 0, Shiga inhibitor -4, Pf growth 48h inconclusive, Pf growth 96h inconclusive and LmPK inhibitor 10%.
For CC(=O)Nc1nnc(SCC(=O)N2CCCc3ccccc32)s1 the results were Cycloheximide cs -6, Shiga inhibitor -1, Pf growth 48h -12%, Pf growth 96h -6% and LmPK inhibitor 4%.
